Results filed as inconclusive are left out. Activity calls are given as the source filed them. The calls were made as follows: active = hit-call score of the fitted dose curve at least 0.9, where 1 is the maximum; inconclusive = response in the unintended direction; inactive = score below 0.9.

The nature of test [1]: ATG_XTT_Cytotoxicity: Cytotoxicity Assessment in the Attagene TRANS-FACTORIAL HepG2 Assay (AID 2283584).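 As to AC50: cells exposed to compound for 24 h before reading; active means loss of viability signal versus DMSO baseline.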 In short, it runs like this:
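HepG2 human liver cells, transiently transfected with multiple GAL4-UAS reporter units, were dosed and read at 24 h by XTT as cell number. Loss of signal was fitted relative to DMSO negative control baseline.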

The nature of test [2]: TOX21_p53_BLA_p2_viability: Viability Assessment in the Tox21 HCT-116 p53 Agonism Beta-lactamase Assay, Phase 2 (AID 2283591).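 Also: compound exposure lasted 16 h at 37 °C; actives lower the ATP signal meaning cytotoxicity.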 In short, it runs like this: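 HCT116 p53-bla cells, 4000/well, dosed after 5 h plating (217-fold dilution of DMSO stocks) and incubated 16 h at 37C. Viability taken as cellular ATP by CellTiter-Glo luminescence after 30 min RT; signal loss marks cytotoxicity.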

For test [3], the target named is Cellular tumor antigen p53 (Homo sapiens) (UniProt P04637). In words: TOX21_p53_BLA_p2_ratio: Tox21 HCT-116 p53 Agonism Beta-lactamase Assay, Ratio, Phase 2 (AID 2283592). In a few lines: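 Ratio endpoint: beta-lactamase cleavage of CCF4-AM, blue (460 nm) over green (530 nm). HCT116 reporter line; 16 h treatment, 37C; substrate 2 h RT.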
Cellular tumor antigen p53 (Homo sapiens), sequence (P04637 whole entry, looked up): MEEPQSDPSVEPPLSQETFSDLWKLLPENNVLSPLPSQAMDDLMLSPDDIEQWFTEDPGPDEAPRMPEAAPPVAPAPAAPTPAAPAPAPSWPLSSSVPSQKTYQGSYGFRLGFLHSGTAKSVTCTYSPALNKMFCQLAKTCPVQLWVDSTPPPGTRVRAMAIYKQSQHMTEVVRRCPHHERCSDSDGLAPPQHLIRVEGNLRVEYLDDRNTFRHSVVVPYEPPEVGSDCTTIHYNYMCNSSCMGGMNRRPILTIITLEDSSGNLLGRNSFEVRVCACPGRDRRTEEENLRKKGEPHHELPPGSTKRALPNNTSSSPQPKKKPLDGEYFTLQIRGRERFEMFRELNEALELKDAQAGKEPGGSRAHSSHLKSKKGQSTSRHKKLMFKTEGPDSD
Test [4] in a line: TOX21_p53_BLA_p3_viability: Viability Assessment in the Tox21 HCT-116 p53 Agonism Beta-lactamase Assay, Phase 3 (AID 2283593).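 Also: cells exposed to compound for 16 h before reading.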 In short, it runs like this:
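HCT116 cells, 4000/well, dosed 5 h after plating by pin transfer (217-fold dilution from DMSO stock) and incubated 16 h at 37C, 5% CO2. Viability read as ATP luminescence with CellTiter-Glo after 30 min at room temperature.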

The target of test [5] is Cellular tumor antigen p53 (Homo sapiens) (UniProt P04637). In words: TOX21_p53_BLA_p3_ratio: Tox21 HCT-116 p53 Agonism Beta-lactamase Assay, Ratio, Phase 3 (AID 2283596). In a few lines:
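Cells were seeded at 4000/well, rested 5 h at 37C, then dosed with DMSO compound solutions (217-fold dilution) for 16 h. CCF4-AM substrate was loaded for 2 h at room temperature, and the 460/530 nm emission ratio was fitted for gain of signal versus DMSO.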

The nature of test [6]: TOX21_p53_BLA_p4_viability: Viability Assessment in the Tox21 HCT-116 p53 Agonism Beta-lactamase Assay, Phase 4 (AID 2283597).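 Also: hits lower the luminescence signal meaning cytotoxicity.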 In short, it runs like this:
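Cytotoxicity was inferred from loss of CellTiter-Glo luminescence. HCT116 cells had been dosed with compounds after 5 h plating, incubated 16 h at 37C and 5% CO2, and exposed to the CCF4-AM substrate for 2 h.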

For test [7], the target named is Cellular tumor antigen p53 (Homo sapiens) (UniProt P04637). In words: TOX21_p53_BLA_p5_ratio: Tox21 HCT-116 p53 Agonism Beta-lactamase Assay, Ratio, Phase 5 (AID 2283599). In short, it runs like this:
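HCT-116 p53-bla cells (4000/well) plated 5 h, dosed with compound (217-fold DMSO dilution) for 16 h at 37 C; CCF4-AM substrate 2 h at room temperature. Activity is the 460/530 nm emission ratio (405 nm excitation), fitted in gain-of-signal direction versus DMSO.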

The nature of test [8]: TOX21_p53_BLA_p5_viability: Viability Assessment in the Tox21 HCT-116 p53 Agonism Beta-lactamase Assay, Phase 5 (AID 2283600). In a few lines:
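Luciferase-coupled ATP quantitation of cells treated for 16 h (37C, 5% CO2) with test chemicals delivered in DMSO via a 217-fold dilution; 4000 cells/well; reagent incubated 30 min at room temperature before luminescence reading.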

Test [9] concerns the target Cellular tumor antigen p53 (Homo sapiens) (UniProt P04637). In words: TOX21_p53_BLA_p4_ratio: Tox21 HCT-116 p53 Agonism Beta-lactamase Assay, Ratio, Phase 4 (AID 2283601). In a few lines:
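HCT-116 p53 beta-lactamase reporter cells (4000/well) preincubated 5 h, then compound (217-fold dilution of DMSO stock) for 16 h at 37C. CCF4-AM substrate added 2 h at room temperature; 460/530 nm emission ratio fitted upward versus DMSO.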

In the case of `OCC#CCO`, the compound was called inactive in [1], in test [2], in test [3], in [4], in [5] and in [6]. For the same compound, the outcome in [7] and in [8] was inactive.
In the case of `CCCCCCCCCC(=O)OC`, in test [1], the compound was called inactive.
Regarding `C=C(CC(=O)O)C(=O)O`, the compound was classed as inactive in test [1], in test [2], in test [3], in test [4], in test [5] and in [6]. The result in test [7] and in [8] was inactive.
For the compound `NCCNc1cccc2ccccc12`, the result in [1], in test [2], in test [3], in [4], in test [5] and in [6] was inactive. For the same compound, the result in test [7], in test [8] and in [9] was inactive.
On to `CCOc1ccc(NC(=O)CC(C)O)cc1` (configuration not stated), for which the result in test [1], in test [2], in test [3], in test [4], in [5] and in test [6] was inactive. For the same compound, the outcome in test [7], in [8] and in test [9] was inactive.
Take `CCCC(=O)OC(C)(C)Cc1ccccc1`: the outcome in test [1], in test [2], in test [3], in [4], in test [5] and in [6] was inactive. In addition, the outcome in test [7], in [8] and in test [9] was inactive.
For the compound `CC(C)=CCCC(C)CCOC=O` (configuration not stated), the result in test [1], in test [2], in [3], in [6], in [7] and in [8] was inactive. For the same compound, the outcome in test [9] was inactive. Moreover, the AC50 in test [4] was 39.7 µM (active); in test [5], 69.8 µM (active).
For `C=C(C#N)C(=O)OCC`, the compound was called inactive in test [1], in test [2], in [3], in test [4], in test [5] and in test [6]. Besides, the result in test [7], in test [8] and in test [9] was inactive.
As for `CCC(C)c1cc([N+](=O)[O-])cc([N+](=O)[O-])c1OC(=O)OC(C)C` (configuration not stated), the compound was classed as inactive in test [1], in test [2], in test [4], in [6], in test [8] and in test [9]. Besides, the AC50 is 7.55 µM (active) in test [3], 35.3 µM (active) in [5] and 36.9 µM (active) in [7].
As for `CCCCCCCCC=CCCCCCCCC1=NCCN1CCO`, the AC50 was 16.1 µM (active) in [1]; 46.1 µM (active) in test [2]; 77.4 µM (active) in [4]; 87.1 µM (active) in test [5]; 86.4 µM (active) in [6]; 87.8 µM (active) in test [9]. Further, the result in test [3], in test [7] and in [8] was inactive.
Take `CCCCCCCCCCCCCCN(CCO)CCO`: the AC50 in test [1] is 28.3 µM (active). In addition, the outcome in test [2], in test [3], in [4], in test [5], in [6] and in test [8] was inactive.
As for `CCCCCC(C=O)=Cc1ccccc1`, the outcome in test [1], in test [2], in test [3], in test [4], in [5] and in test [6] was inactive. Moreover, the outcome in [7] and in test [9] was inactive.
Turning to `O=C(O)c1ccc(O)cc1`, the outcome in [1], in test [2], in test [3], in test [4], in test [5] and in test [6] was inactive. The outcome in [7] and in test [9] was inactive.
For `CCCCCCOC(=O)CCC`, the outcome in test [1], in test [2], in test [3], in test [4], in test [5] and in test [6] was inactive. Besides, the result in [7] and in test [9] was inactive.
Regarding `Cc1c(OCC(F)(F)F)ccnc1CS(=O)c1nc2ccccc2[nH]1` (configuration not stated), the result in test [1], in test [2], in test [3], in test [4], in [5] and in [6] was inactive. In addition, the outcome in test [7], in [8] and in test [9] was inactive.
For the compound `CC1(C)O[C@@H]2C[C@H]3[C@@H]4CCC5=CC(=O)C=C[C@]5(C)[C@@]4(F)[C@@H](O)C[C@]3(C)[C@]2(C(=O)CO)O1`, the compound was classed as inactive in [1], in [2], in [3], in test [4], in [5] and in [6]. Also, the outcome in test [7], in test [8] and in test [9] was inactive.
In the case of `CSc1c(Cl)c(Cl)c(Cl)c(Cl)c1Cl`, the result in [1], in test [2], in [3], in test [5], in test [6] and in test [7] was inactive. For the same compound, the result in test [8] and in test [9] was inactive. In addition, the AC50 in test [4] was 45.9 µM (active).
As for `OCc1cccc(Oc2ccccc2)c1`, the outcome in [1], in [2], in [3], in [4], in test [5] and in test [6] was inactive. Further, the outcome in test [7], in test [8] and in test [9] was inactive.
Consider `CCCC1O[C@@H]2C[C@H]3[C@@H]4CCC5=CC(=O)C=C[C@]5(C)[C@H]4[C@@H](O)C[C@]3(C)[C@]2(C(=O)CO)O1` (some centres not stated), for which the result in test [1], in [2], in test [3], in test [4], in [5] and in [6] was inactive. For the same compound, the outcome in [7], in [8] and in test [9] was inactive.
For the compound `CCCCCCCCc1ccc(S(=O)(=O)O)cc1`, the compound was called inactive in test [1], in test [2], in test [3], in test [4], in [5] and in test [7]. For the same compound, the compound was classed as inactive in test [8] and in test [9]. Further, the AC50 in test [6] is 33.7 µM (active).
With `CCC1(c2ccccc2)C(=O)NCNC1=O`, the call in test [1], in test [2], in test [3], in [4], in test [5] and in [6] was inactive. Moreover, the outcome in test [8] and in test [9] was inactive.
As for `O=c1[nH]c(=O)c2cn[nH]c2[nH]1`, the result in [1], in test [2], in [3], in [4], in test [5] and in test [7] was inactive. Besides, the outcome in test [8] and in test [9] was inactive.
For the compound `CCCC(C)=O`, the compound was called inactive in [1], in [2], in [3], in test [4], in [5] and in [6]. The outcome in [7], in [8] and in [9] was inactive.
Consider `OCCOCCN1CCN(C2=Nc3ccccc3Sc3ccccc32)CC1`, for which the outcome in [1], in test [2], in [3], in test [4], in test [5] and in test [6] was inactive. The outcome in test [7], in test [8] and in test [9] was inactive.
With `O=CCc1ccccc1`, the outcome in test [1], in test [2], in test [3], in test [4], in [5] and in [6] was inactive. Further, the result in [8] and in test [9] was inactive.

The values above are taken from PubChem BioAssay (EPA / NIEHS).
